Records with an inconclusive call do not appear. Activity calls are given as the source filed them. The calls were made as follows, unless noted: active = hit-call score of the fitted dose curve at least 0.9, where 1 is the maximum; inconclusive = response in the unintended direction; inactive = score below 0.9.
What was measured:
[1] = target: bovine Gamma-Aminobutyric Acid Type A Receptor BDZ, alpha 1 site (GABARa1), GABRA1 (gene 780973) (UniProt P08219); assay: NVS_LGIC_bGABARa1: NovaScreen (NVS) Ligand-Gated Ion Channel Assay for bovine Gamma-Aminobutyric Acid Type A Receptor BDZ, alpha 1 site (GABARa1) (AID 2283321)
Summary of the method: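 Bovine cortex membrane preparation, benzodiazepine site on GABA-A alpha1; specific radioligand displacement read after 0.75 h by filtration and scintillation. Screen at 25 uM, then singleton titrations up to 50 uM; DMSO baseline.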

[2] = target: bovine Estrogen Receptor (ER), ESR1 (gene 407238) (UniProt P49884); assay: NVS_NR_bER: NovaScreen (NVS) Nuclear Receptor Binding Assay for bovine Estrogen Receptor (ER) (AID 2283345);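 also: actives lower the bound radioligand count which means they displace the ER ligand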
Summary of the method: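 Bovine uterine membranes; tritiated or iodinated radioligand; competitive displacement; 18 h; scintillation read; DMSO negative control; 25 uM duplicates, then concentration series for actives.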

[3] = target: Estrogen receptor (Homo sapiens) (UniProt P03372); assay: NVS_NR_hER: NovaScreen (NVS) Nuclear Receptor Binding Assay for human Estrogen Receptor (ER) (AID 2283348)
Summary of the method: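 Cell-free MCF7-derived ER preparation, specific radioligand displaced by test compound, read by scintillation counting 18 h post-dosing. Duplicate single-point 25 uM screen, then concentration-response confirmation; DMSO baseline.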

[4] = target: PGR (gene 5241) (UniProt P06401); assay: TOX21_PR_BLA_Followup_Antagonist_ratio: Tox21 HEK293 Progesterone Receptor (PR) Antagonism Beta-lactamase Follow-Up Assay, Ratio (AID 2283934)
Summary of the method: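 Read-out: blue/green beta-lactamase FRET ratio (cleaved ch2 over uncleaved ch1), fitted relative to DMSO baseline. Cells: PR-UAS-bla HEK293T, GAL4-UAS reporter, stimulated with 1 nM R5020 final; 16 hr compound exposure, 37C.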

[5] = TOX21_PR_BLA_Followup_Agonist_viability: Viability Assessment in the Tox21 HEK293 Progesterone Receptor (PR) Agonism Beta-lactamase Follow-Up Assay (AID 2283935);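 also: signal loss means lower viability so actives are cytotoxic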
Summary of the method: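 Luminescent ATP quantitation (CellTiter-Glo, 30 min, room temperature) in the same wells as the beta-lactamase read, on PR-UAS-bla HEK293T cells exposed to compound for 16 hr at 37C in 2% charcoal-stripped serum.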

[6] = TOX21_PR_BLA_Followup_Antagonist_viability: Viability Assessment in the Tox21 HEK293 Progesterone Receptor (PR) Antagonism Beta-lactamase Follow-Up Assay (AID 2283936);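 also: cells exposed to compound with R5020 agonist for 16 h; hits lower the luminescence signal meaning cytotoxicity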
Summary of the method: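 PR-UAS-bla HEK293T cells in medium with 2% charcoal-stripped FBS were treated with compounds plus R5020 for 16 hr at 37C. After the beta-lactamase read, CellTiter-Glo was added to the same wells and luminescence read after 30 min at room temperature.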

[7] = target: PGR (gene 5241) (UniProt P06401); assay: TOX21_PR_LUC_Followup_Antagonist: Tox21 HEK293 Progesterone Receptor (PR) Antagonism Luciferase Follow-Up Assay (AID 2283938);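 also: curve fitted upward as signal gain over DMSO baseline despite antagonist label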
Summary of the method: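 Cells are grown 5 days in charcoal-stripped-FBS assay medium, plated, left 5 h, then dosed with compound and incubated 16 h. ONE-Glo reagent is added and luminescence read after 30 min.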

[8] = TOX21_PR_LUC_Followup_Antagonist_viability: Viability Assessment in the Tox21 HEK293 Progesterone Receptor (PR) Antagonism Luciferase Follow-Up Assay (AID 2283940)
Summary of the method: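 Read-out: CellTiter-Glo ATP luminescence, loss of signal taken as reduced viability. Cells: HEK293-PR-A-luc, 3,000/well, 5 h settling, then 16 h compound exposure at 37C, 0% CO2.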

[9] = TOX21_PR_LUC_Followup_Agonist_viability: Viability Assessment in the Tox21 HEK293 Progesterone Receptor (PR) Agonism Luciferase Follow-Up Assay (AID 2283941);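 also: loss of signal means cytotoxicity so actives lower viability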
Summary of the method: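 Cytotoxicity counter-screen: ATP content by CellTiter-Glo luminescence, loss of signal = reduced viability. HEK293-PR-A-luc, 3,000 cells/well, compound exposure 16 h, 37C.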

[10] = target: Voltage-dependent N-type calcium channel subunit alpha-1B (Rattus norvegicus) (UniProt Q02294); assay: NVS_IC_rCaChN: NovaScreen (NVS) Ion Channel Assay for rat Calcium Channel, Type N (CaChN) (AID 2283317)
[11] = target: rat Corticotropin Releasing Factor Receptor (CRF), Crhr1 (gene 58959) (UniProt P35353); assay: NVS_GPCR_rCRF: NovaScreen (NVS) G Protein-Coupled Receptor Assay for rat Corticotropin Releasing Factor Receptor (CRF) (AID 2283300)
Summary of the method: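 Single-concentration (25 uM, duplicate) radioligand binding on rat cortical membrane preparations, counted by scintillation after 2 h. Activity scored as signal loss relative to DMSO negative control.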

[12] = TOX21_p53_BLA_p2_viability: Viability Assessment in the Tox21 HCT-116 p53 Agonism Beta-lactamase Assay, Phase 2 (AID 2283591);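 also: actives lower the ATP signal meaning cytotoxicity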
Summary of the method: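 Cytotoxicity readout: CellTiter-Glo ATP luminescence, 30 min at room temperature, after the beta-lactamase read. Cells were HCT116 exposed 16 h at 37C to compounds pin-transferred at 217-fold dilution from DMSO stocks.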

[13] = target: Cellular tumor antigen p53 (Homo sapiens) (UniProt P04637); assay: TOX21_p53_BLA_p3_ratio: Tox21 HCT-116 p53 Agonism Beta-lactamase Assay, Ratio, Phase 3 (AID 2283596)
Summary of the method: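 Cells were seeded at 4000/well, rested 5 h at 37C, then dosed with DMSO compound solutions (217-fold dilution) for 16 h. CCF4-AM substrate was loaded for 2 h at room temperature, and the 460/530 nm emission ratio was fitted for gain of signal versus DMSO.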

[14] = TOX21_p53_BLA_p5_viability: Viability Assessment in the Tox21 HCT-116 p53 Agonism Beta-lactamase Assay, Phase 5 (AID 2283600)
Summary of the method: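 Workflow: seed 4000 cells per well, wait 5 h, add compounds (DMSO, 217-fold dilution), incubate 16 h, load CCF4-AM 2 h, add CellTiter-Glo, read luminescence after 30 min.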

[15] = target: rat Neurotensin Receptor (NTS), Ntsr1 (gene 366274) (UniProt P20789); assay: NVS_GPCR_rNTS: NovaScreen (NVS) G Protein-Coupled Receptor Assay for rat Neurotensin Receptor (NTS) (AID 2283308)
Summary of the method: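 Single-point duplicates at 25 uM, then concentration series to 50 uM max for hits, measured radioligand displacement on rat forebrain membrane preparations. Bound label counted by filtration scintillation at 1 h; signal loss relative to DMSO fitted.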

[16] = TOX21_TRB_BLA_Agonist_Followup_viability: Viability Assessment in the Tox21 Thyroid Hormone Receptor beta Agonism Beta-lactamase (BLA) Follow-Up Assay (AID 2283956)
Summary of the method: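 Viability was read as CellTiter-Glo luminescence in the same wells as the TRb-bla agonist read-out. HEK293T GAL4-TRb LBD cells were treated for 18 h (37C, 5% CO2) at 11 concentrations in triplicate. Fits were bidirectional versus DMSO baseline.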

[17] = system: rat Monoamine Oxidase, MAO-A, Central (MAOAC), gene 29253; assay: NVS_ENZ_rMAOAC: NovaScreen (NVS) Enzymatic Assay for rat Monoamine Oxidase, MAO-A, Central (MAOAC) (AID 2283243);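 also: potency refers to inhibition seen as signal drop below DMSO baseline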
Summary of the method: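 Scintillation read-out of MAO-A activity in rat brain lysate, 1.5 h post-dosing. Primary single-concentration screen: 25 uM, duplicate; actives re-tested in concentration series. DMSO = negative control/baseline.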

[18] = target: Norway rat Vesicular Monoamine Transporter (VMAT2), neurotransmitter transporter, Slc18a2 (gene 25549) (UniProt Q01827); assay: NVS_TR_rVMAT2: NovaScreen (NVS) Transporter Assay for Norway rat Vesicular Monoamine Transporter (VMAT2), neurotransmitter transporter (AID 2283376);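 also: actives lower the bound radioligand signal below the DMSO level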
Summary of the method: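 Using rat forebrain membranes, specific radioligand binding to VMAT2 was measured by filtration and scintillation counting after 1 hour. Chemicals screened at 25 uM in duplicate, actives retested in concentration series, DMSO baseline.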

[19] = target: Cellular tumor antigen p53 (Homo sapiens) (UniProt P04637); assay: TOX21_p53_BLA_p2_ratio: Tox21 HCT-116 p53 Agonism Beta-lactamase Assay, Ratio, Phase 2 (AID 2283592)
Summary of the method: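 Plated HCT116 p53-bla cells (4000/well) received compound after 5 h, then 16 h at 37C/5% CO2. CCF4-AM added, 2 h RT. Ratio of 460 to 530 nm emission taken as the p53 reporter signal.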

[20] = TOX21_p53_BLA_p3_viability: Viability Assessment in the Tox21 HCT-116 p53 Agonism Beta-lactamase Assay, Phase 3 (AID 2283593);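 also: cells exposed to compound for 16 h before reading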
Summary of the method: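 Cellular ATP was quantified by CellTiter-Glo luminescence, read after 30 min at room temperature. Beforehand, HCT116 cells (4000/well) received compound 5 h post-seeding, 217-fold diluted from DMSO, then incubated 16 h at 37C.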

[21] = TOX21_p53_BLA_p4_viability: Viability Assessment in the Tox21 HCT-116 p53 Agonism Beta-lactamase Assay, Phase 4 (AID 2283597);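 also: hits lower the luminescence signal meaning cytotoxicity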
Summary of the method: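 Readout: ATP luminescence (CellTiter-Glo), measured 30 min after reagent addition at RT. The reagent followed a 2 h CCF4-AM incubation, and the cells had been exposed to compound for 16 h at 37C.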

[22] = target: Cellular tumor antigen p53 (Homo sapiens) (UniProt P04637); assay: TOX21_p53_BLA_p5_ratio: Tox21 HCT-116 p53 Agonism Beta-lactamase Assay, Ratio, Phase 5 (AID 2283599)
Summary of the method: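 Beta-lactamase reporter ratio (blue 460 nm over green 530 nm, 405 nm excitation) after 2 h CCF4-AM loading, in HCT-116 cells exposed 16 h at 37 C to compounds pinned at 217-fold dilution. Increases relative to DMSO baseline scored.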

[23] = target: Cellular tumor antigen p53 (Homo sapiens) (UniProt P04637); assay: TOX21_p53_BLA_p4_ratio: Tox21 HCT-116 p53 Agonism Beta-lactamase Assay, Ratio, Phase 4 (AID 2283601)
Summary of the method: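 Signal is the blue/green (460nm/530nm) ratio of cleaved versus uncleaved CCF4-AM substrate, read after 2 h substrate loading. Cells were HCT116 carrying the p53-responsive beta-lactamase reporter, dosed 16 h at 37C, 5% CO2; CellTiter-Glo measured in parallel.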

[24] = CCTE_Harrill_HTTr_Apoptosis_MCF7: CCTE's 6-hour Apoptosis Assessment for the High-Throughput Transcriptomics (HTTr) Platform, in MCF-7 cells cultured in DMEM + 10% fetal bovine serum, Harrill Lab (AID 2284011; active = hit-call score of the fitted dose curve at least 0.9, where 1 is the maximum; inactive = score below 0.9)
Summary of the method: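 MCF-7 (DMEM + 10% FBS), 384-well; 8-pt dilution series, 6 h chemical exposure; caspase-3/7 activation via CellEvent Caspase 3/7 Green, HCI; bidirectional fit vs DMSO.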

[25] = CCTE_Harrill_HTTr_CellCount_MCF7: CCTE's Cell Proliferation Assessment for the High-Throughput Transcriptomics (HTTr) Platform, Harrill Lab (AID 2284012);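 also: count of Hoechst-stained nuclei per well by high-content imaging in MCF-7 cells; cells exposed to compound for six hours; intended direction is loss of nuclei count meaning fewer cells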
Summary of the method: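 Readout: Hoechst nuclear count by high-content imaging. MCF-7, 8-point dilution series, 6 h exposure. Bidirectional fit vs DMSO baseline.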

Sequence of bovine Estrogen Receptor (ER), ESR1 (gene 407238) (P49884 whole entry, looked up): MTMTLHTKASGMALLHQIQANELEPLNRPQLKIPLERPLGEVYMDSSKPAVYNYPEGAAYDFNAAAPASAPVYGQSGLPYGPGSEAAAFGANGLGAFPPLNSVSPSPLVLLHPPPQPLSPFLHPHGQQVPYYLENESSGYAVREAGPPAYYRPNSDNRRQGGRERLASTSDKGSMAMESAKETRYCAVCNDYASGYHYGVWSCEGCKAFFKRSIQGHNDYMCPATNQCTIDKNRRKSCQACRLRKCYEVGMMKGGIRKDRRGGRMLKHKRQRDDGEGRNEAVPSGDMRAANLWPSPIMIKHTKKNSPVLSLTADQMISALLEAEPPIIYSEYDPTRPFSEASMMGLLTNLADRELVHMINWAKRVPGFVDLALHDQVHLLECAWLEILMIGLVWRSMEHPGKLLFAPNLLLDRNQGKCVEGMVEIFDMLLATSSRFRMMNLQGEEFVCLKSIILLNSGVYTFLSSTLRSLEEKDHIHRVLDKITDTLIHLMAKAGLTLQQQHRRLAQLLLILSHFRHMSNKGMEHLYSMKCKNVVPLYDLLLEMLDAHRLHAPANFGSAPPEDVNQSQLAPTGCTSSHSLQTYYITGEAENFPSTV
Sequence of bovine Gamma-Aminobutyric Acid Type A Receptor BDZ, alpha 1 site (GABARa1), GABRA1 (gene 780973) (P08219 whole entry, looked up): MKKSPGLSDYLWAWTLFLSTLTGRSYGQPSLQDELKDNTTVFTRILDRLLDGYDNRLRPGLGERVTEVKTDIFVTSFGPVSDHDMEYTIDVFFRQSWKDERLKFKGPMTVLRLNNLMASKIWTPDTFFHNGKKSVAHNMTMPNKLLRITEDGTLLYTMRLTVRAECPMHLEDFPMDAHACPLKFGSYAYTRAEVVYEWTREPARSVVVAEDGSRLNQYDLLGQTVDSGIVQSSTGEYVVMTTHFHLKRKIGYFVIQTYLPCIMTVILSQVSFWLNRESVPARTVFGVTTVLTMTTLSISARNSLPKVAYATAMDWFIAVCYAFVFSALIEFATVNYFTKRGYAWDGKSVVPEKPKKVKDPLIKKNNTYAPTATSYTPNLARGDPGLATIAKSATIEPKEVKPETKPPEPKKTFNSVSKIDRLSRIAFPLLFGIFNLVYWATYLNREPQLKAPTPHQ
Sequence of Estrogen receptor (Homo sapiens) (P03372 whole entry, looked up): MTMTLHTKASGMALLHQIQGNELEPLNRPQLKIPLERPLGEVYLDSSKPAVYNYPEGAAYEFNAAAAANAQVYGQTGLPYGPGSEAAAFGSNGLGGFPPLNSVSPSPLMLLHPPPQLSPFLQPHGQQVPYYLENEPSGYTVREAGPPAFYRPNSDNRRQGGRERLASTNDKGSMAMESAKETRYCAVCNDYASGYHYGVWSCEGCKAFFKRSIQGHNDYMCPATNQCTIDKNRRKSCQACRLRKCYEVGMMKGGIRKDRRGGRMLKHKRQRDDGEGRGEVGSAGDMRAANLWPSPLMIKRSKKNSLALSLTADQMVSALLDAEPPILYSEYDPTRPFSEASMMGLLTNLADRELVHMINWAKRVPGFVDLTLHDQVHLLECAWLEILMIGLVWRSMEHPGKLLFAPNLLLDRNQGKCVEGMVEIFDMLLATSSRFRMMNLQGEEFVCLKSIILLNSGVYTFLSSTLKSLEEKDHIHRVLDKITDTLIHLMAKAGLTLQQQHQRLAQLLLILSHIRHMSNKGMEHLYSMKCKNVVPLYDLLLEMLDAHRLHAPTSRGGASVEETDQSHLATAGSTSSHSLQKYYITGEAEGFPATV
Sequence of Cellular tumor antigen p53 (Homo sapiens) (P04637 whole entry, looked up): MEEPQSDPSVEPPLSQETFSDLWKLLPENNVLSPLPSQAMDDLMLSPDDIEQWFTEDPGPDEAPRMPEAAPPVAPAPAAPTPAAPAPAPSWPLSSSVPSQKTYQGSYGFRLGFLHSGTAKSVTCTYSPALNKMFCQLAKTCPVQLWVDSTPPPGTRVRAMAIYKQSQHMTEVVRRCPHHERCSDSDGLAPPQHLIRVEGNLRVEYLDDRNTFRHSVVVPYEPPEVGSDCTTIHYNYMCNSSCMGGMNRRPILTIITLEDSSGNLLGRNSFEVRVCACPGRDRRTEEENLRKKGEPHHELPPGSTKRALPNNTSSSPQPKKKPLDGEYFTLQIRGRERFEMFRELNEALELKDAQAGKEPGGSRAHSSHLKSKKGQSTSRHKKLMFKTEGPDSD
Sequence of rat Corticotropin Releasing Factor Receptor (CRF), Crhr1 (gene 58959) (P35353 whole entry, looked up): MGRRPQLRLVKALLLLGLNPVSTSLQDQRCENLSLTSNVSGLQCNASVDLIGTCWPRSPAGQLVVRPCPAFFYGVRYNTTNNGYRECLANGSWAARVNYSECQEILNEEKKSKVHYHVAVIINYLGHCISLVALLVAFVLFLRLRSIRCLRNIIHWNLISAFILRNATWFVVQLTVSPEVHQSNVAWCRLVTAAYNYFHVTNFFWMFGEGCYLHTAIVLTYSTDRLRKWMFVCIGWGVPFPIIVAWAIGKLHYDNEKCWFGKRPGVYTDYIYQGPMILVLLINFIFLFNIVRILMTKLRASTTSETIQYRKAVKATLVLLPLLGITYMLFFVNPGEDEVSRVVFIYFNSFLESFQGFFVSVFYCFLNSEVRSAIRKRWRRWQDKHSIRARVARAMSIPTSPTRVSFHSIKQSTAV
Sequence of Norway rat Vesicular Monoamine Transporter (VMAT2), neurotransmitter transporter, Slc18a2 (gene 25549) (Q01827 whole entry, looked up): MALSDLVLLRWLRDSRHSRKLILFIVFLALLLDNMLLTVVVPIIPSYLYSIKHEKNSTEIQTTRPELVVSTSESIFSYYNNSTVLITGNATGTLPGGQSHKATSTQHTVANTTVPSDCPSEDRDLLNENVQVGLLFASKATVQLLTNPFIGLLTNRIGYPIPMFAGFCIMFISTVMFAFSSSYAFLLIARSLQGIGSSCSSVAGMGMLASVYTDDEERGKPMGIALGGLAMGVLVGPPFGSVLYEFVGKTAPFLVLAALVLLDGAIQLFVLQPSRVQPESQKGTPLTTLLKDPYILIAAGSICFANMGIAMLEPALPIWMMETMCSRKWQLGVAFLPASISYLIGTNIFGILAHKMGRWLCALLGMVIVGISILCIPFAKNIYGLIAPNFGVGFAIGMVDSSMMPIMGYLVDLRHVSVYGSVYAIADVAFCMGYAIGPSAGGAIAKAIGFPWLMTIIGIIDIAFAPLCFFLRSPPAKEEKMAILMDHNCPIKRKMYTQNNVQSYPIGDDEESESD
Sequence of rat Neurotensin Receptor (NTS), Ntsr1 (gene 366274) (P20789 whole entry, looked up): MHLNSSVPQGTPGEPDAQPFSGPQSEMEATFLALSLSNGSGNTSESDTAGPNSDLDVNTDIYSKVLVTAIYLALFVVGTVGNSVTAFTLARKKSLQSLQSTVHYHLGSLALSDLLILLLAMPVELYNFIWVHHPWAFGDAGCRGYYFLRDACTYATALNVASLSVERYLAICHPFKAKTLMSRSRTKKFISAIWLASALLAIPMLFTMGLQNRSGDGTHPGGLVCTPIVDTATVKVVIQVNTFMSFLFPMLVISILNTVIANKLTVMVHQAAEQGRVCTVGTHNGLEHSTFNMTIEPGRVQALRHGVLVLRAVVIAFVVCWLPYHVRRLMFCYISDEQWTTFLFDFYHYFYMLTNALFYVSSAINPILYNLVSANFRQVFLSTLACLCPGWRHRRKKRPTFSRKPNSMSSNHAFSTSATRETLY
Sequence of PGR (gene 5241) (P06401 whole entry, looked up, the tested form may be a part): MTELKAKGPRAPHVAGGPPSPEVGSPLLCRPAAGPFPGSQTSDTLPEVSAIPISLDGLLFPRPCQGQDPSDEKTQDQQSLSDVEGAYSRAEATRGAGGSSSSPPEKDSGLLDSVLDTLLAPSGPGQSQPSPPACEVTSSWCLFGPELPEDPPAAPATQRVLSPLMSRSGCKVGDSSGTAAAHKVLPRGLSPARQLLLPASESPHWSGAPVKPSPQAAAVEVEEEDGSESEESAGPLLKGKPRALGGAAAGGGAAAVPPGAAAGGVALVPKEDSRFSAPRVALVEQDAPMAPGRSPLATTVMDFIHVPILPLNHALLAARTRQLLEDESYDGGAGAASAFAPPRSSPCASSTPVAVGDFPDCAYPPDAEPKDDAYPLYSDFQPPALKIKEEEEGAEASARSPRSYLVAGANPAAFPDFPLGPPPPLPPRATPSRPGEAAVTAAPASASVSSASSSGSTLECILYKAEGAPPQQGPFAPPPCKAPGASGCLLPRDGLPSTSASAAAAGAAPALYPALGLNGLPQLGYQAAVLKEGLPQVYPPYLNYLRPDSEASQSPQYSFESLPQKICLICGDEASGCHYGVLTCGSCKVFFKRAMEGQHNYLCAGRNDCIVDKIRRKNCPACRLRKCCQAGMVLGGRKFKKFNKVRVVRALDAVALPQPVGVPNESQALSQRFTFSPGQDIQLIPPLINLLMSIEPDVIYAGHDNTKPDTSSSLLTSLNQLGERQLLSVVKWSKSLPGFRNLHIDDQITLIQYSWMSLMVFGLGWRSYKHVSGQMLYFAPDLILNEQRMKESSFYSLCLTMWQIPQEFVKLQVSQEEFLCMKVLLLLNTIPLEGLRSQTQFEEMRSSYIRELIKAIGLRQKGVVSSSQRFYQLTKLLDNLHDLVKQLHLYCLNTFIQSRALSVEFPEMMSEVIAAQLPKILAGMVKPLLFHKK

## C1=CCCC=CCCC=CCC1
[1]
  outcome: inactive

## COP(=S)(NC(C)C)Oc1ccc(C)cc1[N+](=O)[O-] (stereo unspecified)
[2]
  AC50: 9.3 µM (active)
[3]
  AC50: 11.5 µM (active)
[4]
  AC50: 20.3 µM (active)
[5]
  outcome: inactive
[6]
  outcome: inactive
[7]
  AC50: 21.2 µM (active)
[8]
  outcome: inactive
[9]
  outcome: inactive

## CCOc1ccc2[nH]cc(C(=O)NCc3ccccc3)c(=O)c2n1
[1]
  outcome: inactive

## OCC(CO)(CO)CO
[10]
  outcome: inactive

## COCCOCCOCCOC
[11]
  outcome: inactive

## CCCCCCCCCCCCCCCS(=O)(=O)Oc1ccccc1
[10]
  outcome: inactive

## CCOP(=O)(Sc1ccccc1)Sc1ccccc1
[2]
  outcome: inactive
[3]
  outcome: inactive

## c1coc(-c2nc3ccccc3[nH]2)c1
[2]
  outcome: inactive
[3]
  outcome: inactive
[12]
  outcome: inactive
[13]
  outcome: inactive
[14]
  outcome: inactive

## COC(=O)c1ccc(I)cc1S(=O)(=O)NC(=O)Nc1nc(C)nc(OC)n1
[15]
  outcome: inactive
[16]
  outcome: inactive

## O=C(c1ccccc1)c1ccc(O)cc1O
[17]
  AC50: 21 µM (active)
[18]
  outcome: inactive
[16]
  outcome: inactive

## COC(=O)c1ccccc1C(=O)O
[17]
  outcome: inactive
[15]
  outcome: inactive

## CCCCc1ccc2c(n1)[C@@H](c1ccc(OC)cc1C[C@H](C)C(=O)O)[C@H](C(=O)O)[C@H]2c1ccc2c(c1)OCO2
[1]
  outcome: inactive

## CCC(C)(C)C1CCC(O)CC1 (stereo unspecified)
[11]
  outcome: inactive

## CC(=O)Nc1ccc(C(=O)CCl)cc1
[17]
  AC50: 5.58 µM (active)
[16]
  outcome: inactive

## N#Cc1sc2c(=O)c3ccccc3c(=O)c=2sc1C#N
[2]
  AC50: 9.58 µM (active)
[3]
  AC50: 10.3 µM (active)
[12]
  AC50: 14.9 µM (active)
[19]
  AC50: 0.333 µM (active)
[20]
  AC50: 25.2 µM (active)
[13]
  AC50: 52.2 µM (active)
[21]
  AC50: 8.76 µM (active)
[22]
  AC50: 0.347 µM (active)
[14]
  AC50: 7.3 µM (active)
[23]
  AC50: 6.18 µM (active)
[24]
  outcome: inactive
[25]
  outcome: inactive

## Cc1cc(C)c(C=O)c(C)c1
[17]
  AC50: 19.9 µM (active)
[18]
  outcome: inactive

## Cn1cnc([N+](=O)[O-])c1Sc1ncnc2nc[nH]c12
[1]
  outcome: inactive

From PubChem BioAssay (EPA / NIEHS)
